Bioassay records as filed in PubChem BioAssay.
This is a sample that favours compounds with a hit; in the whole collection about 4.1% have one here.
DAX1 inh-1: blocks DAX1 repression of SF-1 activated StAR promoter; HEK293T StAR-luciferase reporter, SF-1/DAX-1 repression relief; inhibition, % at 6.8 µM; 1.1% of 370,000 active; AID 652010;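 active = inhibition above the mean over all tested compounds plus 3 SD, cut at about 3.6% in these data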;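 also: 0% = DAX-1 cells with DMSO and 100% = cells lacking DAX-1 with DMSO; higher inhibition means more luminescence from relief of DAX-1 repression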
ssDAF12 agonist: activates DAF-12 receptor from parasite S. stercoralis | HEK293 ssDAF-12/GRIP1 lit1-tk-luc reporter, luminescence; % of 3 µM dafachronic acid response | activation, % at 6.8 µM | 1% of 370,000 active | AID 652126;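 active = activation above the mean over all tested compounds plus 3 SD, cut at about 0.9% in these data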;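 also: 0% = DMSO-only wells and 100% = 3 µM delta7-dafachronic acid wells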
hgDAF-12 ag: activates the H. glycines DAF-12 receptor ligand-binding domain | HEK293 GAL4-hgDAF12 UAS-luciferase reporter, agonist luminescence; normalized to butyrate control | activation, % at 6.8 µM | 1.8% of 370,000 active | AID 687014;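 active = activation above a cutoff set at the mean of all screened compounds plus 3 SD, cut at about 10% in these data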;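 also: 0% = DMSO wells and 100% = sodium butyrate wells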
hcDAF12 agonist: activates DAF-12 receptor from parasite H. contortus; HEK293 hcDAF-12 lit1-tk-luc reporter, luminescence; 0% DMSO, 100% Δ7-dafachronic acid; activation, % at 6.8 µM; 1.4% of 370,000 active;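 active = activation above the mean of all tested compounds plus 3 SD, cut at about 5.5% in these data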;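 also: 100% = response to 3 µM Δ7-dafachronic acid high control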
DAX1 inh-2: NR0B1 (DAX1) inhibition; 0.99% of 340,000 active; P51843; HEK293 Gal4-DAX1 luciferase reporter, luminescence; inhibition, % at 6.75 µM;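 active = inhibition above the mean over all tested compounds plus 3 SD, cut at about 4.2% in these data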;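 also: 0% = DAX1-transfected cells with DMSO and 100% = empty-vector control cells with DMSO; inhibition shows as a rise in luminescence from relieved DAX1 repression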
Target sequence (P51843 207-470 limits assumed): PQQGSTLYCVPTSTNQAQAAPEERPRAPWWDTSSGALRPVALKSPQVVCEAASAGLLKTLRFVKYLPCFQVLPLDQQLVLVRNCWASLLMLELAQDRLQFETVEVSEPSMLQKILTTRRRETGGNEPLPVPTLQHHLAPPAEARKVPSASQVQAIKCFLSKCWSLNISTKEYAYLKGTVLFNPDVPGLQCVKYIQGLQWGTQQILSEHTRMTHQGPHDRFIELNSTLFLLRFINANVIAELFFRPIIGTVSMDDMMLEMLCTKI
Active calls of the source: *.

For COc1ccc(C/C(N)=N/O)cc1 the results were DAX1 inh-1 0.1, ssDAF12 agonist -1.1, hgDAF-12 ag 1.2, hcDAF12 agonist -0.3 and DAX1 inh-2 0.1.
Screening CC(C)C[C@H]1COc2cc(N3CCOCC3)ccc2S(=O)(=O)N1 returned DAX1 inh-1 -0.1, ssDAF12 agonist -1.2, hgDAF-12 ag -3.2 and hcDAF12 agonist -0.8.
For O=[N+]([O-])c1cc(Oc2cccnc2)cc([N+](=O)[O-])c1 the results were DAX1 inh-1 -1.1, ssDAF12 agonist -1.7, hgDAF-12 ag -4.2, hcDAF12 agonist -3.0 and DAX1 inh-2 4.4*.
For N#Cc1ccccc1OCC(=O)OCC(=O)c1c[nH]c2ccccc12 the results were DAX1 inh-1 4.1*, ssDAF12 agonist -0.1, hgDAF-12 ag 1.7, hcDAF12 agonist 2.2 and DAX1 inh-2 0.4.
`O=C(NC1CCCCC1)c1cc2nc3c(c(C(F)(F)F)n2n1)CCCC3` gave DAX1 inh-1 1.4, ssDAF12 agonist -0.6, hgDAF-12 ag 3.3, hcDAF12 agonist 0.0 and DAX1 inh-2 0.0.
`O=C(O)/C=C/C(=O)Nc1c(F)cccc1F` gave DAX1 inh-1 0.2, ssDAF12 agonist -1.2, hgDAF-12 ag -1.0, hcDAF12 agonist -1.9 and DAX1 inh-2 4.2*.
For O=C(O)c1cccc(NC(=O)c2ccc(COc3ccc(Cl)cc3)cc2)c1 the results were DAX1 inh-1 -0.4, ssDAF12 agonist -0.7, hgDAF-12 ag -0.5, hcDAF12 agonist -0.4 and DAX1 inh-2 2.1.
Screening CC(=O)N1c2ccccc2Oc2cc3ccccc3cc21 returned DAX1 inh-1 0.7, ssDAF12 agonist -0.4, hgDAF-12 ag 5.8, hcDAF12 agonist 5.7* and DAX1 inh-2 2.1.
Screening CC(=O)c1ccc(NC(=O)Nc2ccccc2)cc1 returned DAX1 inh-1 3.6*, ssDAF12 agonist 0.2, hgDAF-12 ag 13.0*, hcDAF12 agonist 4.3 and DAX1 inh-2 -1.3.
O=C(NCCN1CCCC1)c1ccc2c(c1)N(Cc1cccc(Cl)c1)C(=O)c1ccccc1S2(=O)=O was read as DAX1 inh-1 1.1, ssDAF12 agonist -1.1, hgDAF-12 ag -0.4, hcDAF12 agonist 6.2* and DAX1 inh-2 -0.1.
C[C@H](O)[C@@H]1C(=O)N2CCc3c([nH]c4ccccc34)[C@@H]2C[C@@H]1N(C)C(=O)Nc1ccc(Br)cc1 was read as DAX1 inh-1 1.0, ssDAF12 agonist -0.6, hgDAF-12 ag 5.0 and hcDAF12 agonist 0.0.
Screening CC1=C(C(=O)Nc2ccccn2)C(c2ccc(N(C)C)cc2)n2ncnc2N1 (centres undefined) returned DAX1 inh-1 1.8, ssDAF12 agonist 0.2, hgDAF-12 ag 11.0*, hcDAF12 agonist 4.3 and DAX1 inh-2 0.3.
Screening CC(=O)Nc1ccccc1P(=O)(c1ccccc1)c1ccccc1OC(C)=O (centres undefined) returned DAX1 inh-1 -0.4, ssDAF12 agonist 0.1, hgDAF-12 ag -0.6, hcDAF12 agonist -1.1 and DAX1 inh-2 4.5*.
Screening COc1cc(/C=N/n2cnnc2)ccc1OCc1ccc(C)cc1 returned DAX1 inh-1 1.1, ssDAF12 agonist -0.5, hgDAF-12 ag 11.7*, hcDAF12 agonist 1.2 and DAX1 inh-2 0.6.
Screening O=C(N[C@H](Cc1ccccc1)C(=O)NCC1CCCCC1)[C@H]1O[C@@H](n2ccc(=O)[nH]c2=O)[C@H](O)[C@@H]1O returned DAX1 inh-1 0.8, ssDAF12 agonist 0.0, hgDAF-12 ag -1.0 and hcDAF12 agonist 0.5.
`CN1CCN(c2ccc3c(c2)Oc2ccccc2CN(Cc2cn(Cc4ccccc4C(F)(F)F)nn2)S3(=O)=O)CC1` gave DAX1 inh-1 -0.9, ssDAF12 agonist -0.3, hgDAF-12 ag -0.3 and hcDAF12 agonist -0.9.
`Cc1cc2ccccc2n1CCNC(=O)c1cccs1` gave DAX1 inh-1 2.2, ssDAF12 agonist 1.6*, hgDAF-12 ag 9.2, hcDAF12 agonist 5.5 and DAX1 inh-2 -0.2.
`CC(C)c1cc(C(N)=O)c(NC(=O)c2cccc(COc3ccc(Cl)cc3)c2)s1` gave DAX1 inh-1 1.2, ssDAF12 agonist 0.2, hgDAF-12 ag 13.1*, hcDAF12 agonist 3.6 and DAX1 inh-2 -4.8.
For CC(Cc1cnccn1)NC(=O)c1cc(COc2ccc(F)cc2F)on1 (centres undefined) the results were DAX1 inh-1 0.4, ssDAF12 agonist -1.1, hgDAF-12 ag -2.1, hcDAF12 agonist -2.2 and DAX1 inh-2 0.7.
CCCC[C@H]1C2CC(OC(=O)Nc3cccc(F)c3)C(C2)[C@H]2CCCCN21 (some centres undefined) was read as DAX1 inh-1 1.2, ssDAF12 agonist -1.1, hgDAF-12 ag 1.1 and hcDAF12 agonist -1.7.
